Rows were chosen to be rich in hits. Some 1% of all compounds tested hit in one or more screens of this group.
SNCA expr inhib: inhibitors of alpha-synuclein (SNCA) gene expression; actives 0.17% (n = 140,000); HEK-293 SNCA-luciferase knock-in, luminescence, 24 h; Potency, µM (titrated, usually from 57.2 µM), inactives show top-dose activity change, negative = inhibition, hits mostly inhibitors;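 further: potency means the concentration at half of the fitted maximal effect; plate controls were DMSO cells for no effect and cell-free wells for full effect; nearly all actives have a fitted effect of over 45% in size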
HEK293 viab: reduces viability of HEK-293 SNCA reporter cells; HEK-293-SNCA-luc viability, GF-AFC fluorescence, 24 h; Potency, µM (series often up to 57.1 µM), for the others: top-dose activity change, negative = cytotoxicity, actives largely listed as cytotoxic; actives 0.12% (n = 150,000);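 further: potency means the concentration at half of the fitted maximal effect; 0% = DMSO-treated cells and -100% = medium-only wells without cells; nearly all actives have a fitted effect of over 30% in size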
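HEK-293-SNCA-luc cells (1500/well) plated 24 h, then exposed 24 h to a dilution series; GF-AFC added 30 min at 37C, fluorescence 405/540 nm; normalised to medium-only and DMSO wells, Hill fit.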
GPT2 inh: GPT2 alanine aminotransferase inhibition. Q8TD30. Recombinant GPT2, coupled pyruvate oxidase/HRP Amplex Red fluorescence. Potency, µM (series often up to 57.7 µM), inactives show at the top dose activity change, negative = inhibition, most hits filed as inhibitors. actives 0.25% (n = 100,000). AID 1671188; further: potency means the concentration at half of the fitted maximal effect; nearly all actives have a fitted effect of over 60% in size
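GPT2 10ng/uL, a-KG 250uM, L-Ala 2mM, HEPES pH7.5 + 0.0001% Tween; 30 min RT. Then Amplex mix (PO/HRP/ThPP), 30 min RT dark, fluorescence. AOA 50uM used as positive control.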
IP6K1 inh: IP6K1 kinase inhibition | IP6K1 kinase, ADP-Glo luminescence, 2 h; hits give low values | Q92551 | activity change, % (series mostly up to about 58 µM) | AID 1645851 | actives 0.81% (n = 140,000); in the data active means activity change below about -25%
Target sequence (Q92551 whole entry, looked up): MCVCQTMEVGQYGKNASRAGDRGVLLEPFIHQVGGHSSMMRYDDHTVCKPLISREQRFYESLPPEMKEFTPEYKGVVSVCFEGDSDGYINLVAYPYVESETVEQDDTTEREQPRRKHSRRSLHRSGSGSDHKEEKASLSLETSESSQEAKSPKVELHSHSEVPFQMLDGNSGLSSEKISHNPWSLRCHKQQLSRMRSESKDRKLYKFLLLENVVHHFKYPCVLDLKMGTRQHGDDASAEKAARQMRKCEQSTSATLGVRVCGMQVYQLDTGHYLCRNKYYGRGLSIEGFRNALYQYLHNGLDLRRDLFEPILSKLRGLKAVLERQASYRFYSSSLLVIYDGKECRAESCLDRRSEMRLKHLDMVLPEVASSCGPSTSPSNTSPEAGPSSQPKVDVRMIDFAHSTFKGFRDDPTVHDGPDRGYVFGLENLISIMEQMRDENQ
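ADP-Glo luminescence measures ADP made by human IP6K1 during a 2 h RT reaction with ATP/IP6 (mix at 1.3 mM/130 uM); top library doses 57.5 and 19.1 uM final.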
An asterisk follows results filed as active; i = inactive; ? = inconclusive; · = not tested or not shown; ! = not confirmed by another sample; [ ] = remark or other dose. Unless noted, the call rests on the fitted dose curve; in most records, active means well fitted curve in the direction sought with a large enough effect; inconclusive means small, poorly fitted or top-dose-only effect, or another doubt; inactive means no such curve, though single readings can be large; an effect the other way counts as inactive or inconclusive. Unless noted, on the % scale 0 is the no-effect control and ±100 the full control effect.

SMILES	SNCA expr inhib	HEK293 viab	GPT2 inh	IP6K1 inh
COc1ccc(CN2CCCn3nc(C)c(-c4ccccc4Oc4ccccc4)c32)cc1O	6.3µM*	?	i	4
Cc1ccc(NC(=O)Cn2c(=O)nc(-c3ccccc3F)c3cc(Cl)ccc32)c(Br)c1	9%	-13%	·	-3
O=C(NCc1cccc(F)c1)c1ccc2c(c1)CC(=O)N2Cc1ccccc1	13µM*	-2%	-12%	-3
Cc1cccc(NC(=O)CSc2nc3c([nH]c4ccccc43)c(=O)n2-c2ccc(F)cc2)c1C	5%	11%	·	-11
Cc1ccc(NC(=O)CCc2nc3cccnc3n2-c2ccccc2)cc1Cl	5%	-11%	·	22
CC1CCCC[C@H]2C(=O)C=C[C@H](O)[C@@H]2CC(=O)O1 (stereo partly specified)	·	9.5µM*	4%	-2
COc1cc(N2CCN(C)CC2)ccc1Nc1nc(N)c(C(=O)c2c(Cl)cccc2Cl)s1	?	-17%	?	·
COc1ccc(C(=O)Cn2c(=O)c(-c3cc(C)ccc3NC(C)=O)nc3ccccc32)cc1	-5%	?	·	-15
CC1=C[C@@H](CNC(=O)c2cnccn2)[C@H](C(C)C)C[C@H]1Cc1nc2ccc(F)cc2[nH]1	-22%[87.6 µM]	?	i	0
CCOC(=O)c1ccc(N2C(=O)c3n[nH]c(-c4cccs4)c3C2c2ccc(Cl)cc2Cl)cc1 (stereo unspecified)	?	22µM*	·	-11
COc1cc(N2CCC(O)CC2)ccc1Nc1nc(Nc2ccccc2S(=O)(=O)C(C)C)c2[nH]cnc2n1	·	-23%	18µM*	-15
Cc1cccc(CSc2nnc(CCCCCN)o2)c1	14µM*	7%	·	-18
COC(=O)NC1CCN(Cc2cccc(-c3ccc(SC)cc3)c2)CC1	·	·	·	-5
Cc1nn(-c2ccccc2)c2c1C(C)N(CC1CN(Cc3ccc(F)cc3)C1)C2=O (stereo unspecified)	·	·	·	4
COc1ccc(NC(=O)NCC2CCCN(C(C)C)C2)cc1OC (stereo unspecified)	-4%	3%	i	5
CC1(C)CCC2=C(O1)c1ccccc1C(=O)C2=O	?	?	3.4µM*!	·
O=c1[nH]nc(Sc2ncc([N+](=O)[O-])s2)n1-c1ccc2c(c1)OCCO2	?	24µM*	-10%	·
Cc1noc(C)c1-c1cc2c(cc(-c3ccccc3)n2C)c(Nc2ccncn2)n1	-23%[87.6 µM]	?	-9%[88.5 µM]	-8
CCCNc1cc(N2CCC(CCC(=O)Nc3ccc4c(c3)OCCO4)CC2)ncn1	?	0%	i	16
CCC[C@@H](C=O)NC(=O)[C@H](CC(C)C)NC(=O)[C@H](CC(C)C)NC(=O)OCc1ccccc1	1.9µM*	?	5%	·
COc1cc2c(NC3CCN(C(C)C)CC3)nc(N3CCC(F)(F)CC3)nc2cc1OCCCN1CCCC1	·	24µM*	-19%	-16
COC(=O)[C@@H]1Cc2c([nH]c3ccccc23)[C@H]2C[C@@H](NCCO)C[C@@H](c3ccc(F)cc3)N21	-6%	-8%	-4%	-9
CC(C)(C)c1cnc(CSc2cnc(NC(=O)C3CCNCC3)s2)o1	1.5µM*	?	-3%	·
Cc1ccc(C(=O)N(CCCN)C(c2nc3cc(Cl)ccc3c(=O)n2Cc2ccccc2)C(C)C)cc1 (stereo unspecified)	·	30µM*	i	0
CC(C)S(=O)(=O)c1oc(-c2cccs2)nc1S(=O)(=O)c1ccc(F)cc1	14µM*	?	·	-3
SMILES	SNCA expr inhib	HEK293 viab	GPT2 inh	IP6K1 inh
C=CC(=O)Nc1cccc(Oc2nc(Nc3ccc(N4CCN(C)CC4)cc3OC)ncc2Cl)c1	-4%	?	?	-4
CCOC(=O)c1cc(-c2ccc(C)cc2)n(CCC(=O)Nc2nc3c(C)cccc3s2)c1C	14µM*	-11%	·	5
CCCNc1cc(N2CCC(CCC(=O)NCc3ccccc3)CC2)ncn1	2.5µM*	12%	-16%	17
Cc1nn2c(c1-c1ccccc1OCc1ccccc1)N(Cc1ccc(C(=O)O)s1)CCC2	11µM*	?	-20%	21
COc1ccc(-c2noc([C@@H]3CCCN3C(=O)c3ccccc3Cl)n2)cc1	0%	-13%	i	0
CCc1noc(-c2cccn3c(CNC(=O)Cc4ccccc4C)nnc23)n1	-16%	-3%	i	34
Nc1ccc2nc(-c3ccc(O)cc3)sc2c1	1.3µM*	-2%	·	-17
Cc1oc(C)c2c(=O)cc(-c3ccc4c(c3)OCO4)cc(OC(=O)c3cccc(Cl)c3)c12	3%	-3%	·	-23
CC(C)c1nnc(NC(=O)c2nc(S(=O)(=O)Cc3ccccc3)ncc2Cl)s1	?	22µM*	·	-3
Cn1ncc2c(C(=O)N3CCOCC3)cc(-c3ccccc3F)nc21	·	·	·	7
Cc1cccc(-c2noc([C@@H]3Cc4nc[nH]c4CN3C(=O)NC(C)C)n2)c1	-12%[87.6 µM]	-4%[87.6 µM]	-4%[88.5 µM]	-4
O=C(Nc1ccccc1Cl)c1ccc2nnc(-c3ccc(Cl)cc3)n2c1	-4%	-11%	-6%	13
CCc1cccc(NC(=O)Cn2c(=O)n(Cc3ccccc3)c(=O)c3c(C)c(C(=O)N(C)C)sc32)c1	13µM*	-13%	·	-13
CCOc1ccc(Cc2nc(-c3c(C)nc4ccccn34)cs2)cc1	·	12µM*	-12%	-1
CCc1ccccc1NC(=O)C(CC)Oc1ccccc1-c1nnc(-c2ccccc2)o1 (stereo unspecified)	8.9µM*	?	·	23
CCOC(=O)c1c(NC(=O)/C(C#N)=C/c2ccc(OC)cc2)sc2c1CCC2	8%	5%	·	17
CCC(C=C[C@@H]1OC(=O)C=C[C@H]1C)=C[C@H](C)CC=CC(C)=C[C@@H](C)C(=O)[C@@H](C)[C@H](O)[C@@H](C)CC(C)=CC(=O)O	0.16µM*	?	i[2.3 µM]	·
CCCC(=O)c1cc2c(cc1NC(=O)c1ccccc1F)OCCO2	14µM*	-4%	·	22
CCCN(CCC)CCCNC(=O)Cn1cnc2sc(C)c(S(=O)(=O)N3CCC(C)CC3)c2c1=O	-10%	-4%	·	27
Cc1cccc(C)c1-c1cc(C(=O)NCc2ccc(C(F)(F)F)cc2)c2cnn(C)c2n1	-15%	-19%	i	-5
COc1ccc(-c2nnc(C[C@@H]3C[C@@H](C(C)C)[C@H](CO)C=C3C)o2)cc1	-14%[87.6 µM]	?	-5%[88.5 µM]	-2
CC(=O)N1CC2(CCCCN2C(=O)CCC(=O)O)Cc2ccccc21 (stereo unspecified)	-1%	3%	i	-15
Cc1cc(C)c(CNC(=O)c2nc(-c3ccnn3C)cc3c2ccn3C(C)C)c(=O)[nH]1	13%[87.6 µM]	2%[87.6 µM]	?	-11
COC(=O)COc1ccc(-c2nnc(Nc3ccc(O)cc3)c3ccccc23)cc1	28µM*	?	·	18
COc1ccccc1NC(=O)Cn1nc2c3cc(F)ccc3n(Cc3cccc(C)c3)cc-2c1=O	-4%	-12%	·	7

From PubChem BioAssay
